High-throughput results: PubChem, National Center for Advancing Translational Sciences (NCATS)
Pf growth 96h: Primary qHTS for delayed death inhibitors of the malarial parasite plastid, 96 hour incubation; AID 504834, 2011; P. falciparum luciferase reporter growth, 96 h; Potency, µM (highest dose often 28.7 µM), for the others: top-dose activity change, negative = inhibition, actives largely listed as inhibitors; 320,000 compounds, 6.9% hits; further: potency means the concentration at half of the fitted maximal effect; on the % scale 0 is the no-effect control and ±100 the full control effect
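Compounds incubated with erythrocytes infected by luciferase-expressing P. falciparum (2% hematocrit, 0.05% parasitemia final) for 96 hours, 37 C in 5% CO2. Growth inhibition scored as decreased luciferase luminescence.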
Sm TGR inh: qHTS Assay for the Inhibitors of Schistosoma Mansoni Peroxiredoxins. Schistosoma mansoni thioredoxin glutathione reductase (TGR), Q962Y6. purified TGR, DTNB reduction, TNB absorbance 405 nm. Potency, µM (top dose mostly 114 µM), for the others: top-dose activity change, negative = inhibition, actives largely listed as inhibitors. 360,000 compounds, 3% hits. AID 485364, 2010; further: potency means the concentration at half of the fitted maximal effect; on the % scale 0 is the no-effect control and ±100 the full control effect; nearly all actives have a fitted effect of over 60% in size
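Kinetic colorimetric format: TGR-catalysed, NADPH-driven DTNB reduction monitored via TNB absorbance. Enzyme dispensed at 20 nM; compound exposure 15 min at room temperature before reaction start.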
HCMV inh: qHTS Assay for inhibitors of the human cytomegalovirus (HCMV); HFF cells, HCMV-luciferase reporter, 72 h; hits give low values; activity change, negative = inhibition, % at 57.5 µM; 410,000 compounds, 4.5% hits; AID 1259415, 2018; in the data active means activity change below about -60%; inconclusive means no clear call, values can overlap the other calls; inactive means above about -39%; further: on the % scale 0 is the no-effect control and ±100 the full control effect
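HFF cells seeded 16 h at 37C, treated with compounds, infected with luciferase-reporter HCMV at MOI 1 PFU/cell; luciferase read at 72 h post infection, normalized to buffer-only and Salinomycin controls.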
SARS PLP yeast: qHTS of Yeast-based Assay for SARS-CoV PLP; Potency, µM (highest dose often 32.9 µM), without a hit: at the top dose activity, positive = growth rescue, most hits filed as activators; 330,000 compounds, 0.19% hits; AID 485353, 2010; S. cerevisiae expressing SARS-CoV PLpro, growth rescue; calls by dose curve; further: potency means the concentration at half of the fitted maximal effect; 0% is about no effect; nearly all actives have a fitted effect of over 55% in size
Pf growth 48h: Primary qHTS for delayed death inhibitors of the malarial parasite plastid, 48 hour incubation | Potency, µM (top dose mostly 28.7 µM), inactives show at the top dose activity change, negative = inhibition, most hits filed as inhibitors | 310,000 compounds, 5.9% hits | P. falciparum luciferase growth in erythrocytes, 48 h; further: potency means the concentration at half of the fitted maximal effect; on the % scale 0 is the no-effect control and ±100 the full control effect
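In quantitative HTS format, infected erythrocytes bearing luciferase-reporter parasites were treated for a single generation at 37 C. Luminescence after adding detection reagent served as the growth measure.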
HCV inh: qHTS Assay for Inhibitors of Hepatitis C Virus (HCV); Huh7.5.1 HCVcc-Cre infection, luciferase reporter, 44 h; Potency, µM (top dose mostly 41.8 µM), inactives show at the highest dose activity change, negative = inhibition, usual class: inhibitors; 340,000 compounds, 3.4% hits; AID 651820, 2012; further: potency means the concentration at half of the fitted maximal effect; on the % scale 0 is the no-effect control and ±100 the full control effect
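HCVcc-Cre virus at an moi near 0.5 was added right after compound to cells cultured 4 h from seeding (1,000 cells/well). Luciferase activity was determined 44 h later, 15 min after substrate addition at RT.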
Starred values were filed as active, the others as inactive; [ ] = another dose, or the depositor's remark. The list is not random: actives were taken first. Their share in the collection is about 15%. Unless noted, the call rests on the fitted dose curve; in most records, active means well fitted curve in the direction sought with a large enough effect; inconclusive means small, poorly fitted or top-dose-only effect, or another doubt; inactive means no such curve, though single readings can be large; an effect the other way counts as inactive or inconclusive.

How did COc1ccc(Cl)cc1NC(=O)N1CCC(CN2CCc3ccccc3C2)CC1 do in these assays?
Sm TGR inh: -17.4%; HCMV inh: 29.6

What do the screens show for `Cc1nn(-c2ccc(NC(=O)c3ccncc3)cc2)c(C)c1Cl`?
Pf growth 96h: -40.2%; Sm TGR inh: 0.4%; HCMV inh: -90.7*; SARS PLP yeast: 2.1%; Pf growth 48h: -9.3%; HCV inh: 3.16µM*

What do the screens show for `CN(C)C(CNc1ncnc2sccc12)c1ccccc1` (centres undefined)?
Pf growth 96h: inconclusive; Sm TGR inh: 0.5%; HCMV inh: -24.5; SARS PLP yeast: 0.1%; Pf growth 48h: 5.8%; HCV inh: -15.2%

Results for CCC(=O)O[C@@H](OP(=O)(CCCCc1ccccc1)CC(=O)N1C[C@H](C2CCCCC2)C[C@H]1C(=O)O)C(C)C (some centres undefined) ?
Pf growth 96h: 5.36µM*; Pf growth 48h: -10.2%

How did Cc1cc(C(=O)CN2C(=O)NC(C)(c3ccccc3)C2=O)c(C)n1CC1CCCO1 (centres undefined) do in these assays?
Pf growth 96h: 143.1%; Sm TGR inh: -9.3%; SARS PLP yeast: -13.5%; Pf growth 48h: -7.4%; HCV inh: 23.9%

How did COc1ccc2c(COC(=O)CCS(=O)(=O)c3ccccc3)cc(=O)oc2c1 do in these assays?
Pf growth 96h: 31.4%; Sm TGR inh: -15.9%; SARS PLP yeast: 0.2%; Pf growth 48h: 17.8%

What do the screens show for `CCN(CC)CCC12CC(C)OC1=Nc1ccccc1NC2=O` (centres undefined)?
HCMV inh: 16.5

Results for CC(C)CC(N)c1csc(NC(=O)c2cc(C(C)(C)C)nn2Cc2ccccc2)n1 (centres undefined) ?
HCMV inh: -96.3*

What do the screens show for `CCCCc1ccc(NC(=O)c2cnccn2)cc1`?
Pf growth 96h: 231.2%; Sm TGR inh: 5.0%; HCMV inh: -33.0; SARS PLP yeast: 3.1%; Pf growth 48h: 486.7%; HCV inh: -7.4%

How did CCOc1ccc(N(c2nc(-c3ccc(OC)c(OC)c3)no2)c2nc(-c3ccc(OC)c(OC)c3)no2)cc1 do in these assays?
Sm TGR inh: -4.7%; HCMV inh: -12.7

Results for COc1ccc(Nc2ccc(OC)cc2)cc1 ?
Pf growth 96h: inconclusive; Sm TGR inh: 39.8µM*; HCMV inh: 30.6; SARS PLP yeast: -2.5%; Pf growth 48h: inconclusive; HCV inh: 1.2%

Results for CCCCN(CCCC)CCCNC(=O)Cn1cc2c(n1)-c1c(oc(C(=O)N3CCCC3)c1C)CC2 ?
Pf growth 96h: inconclusive; Sm TGR inh: 8.8%; HCMV inh: inconclusive; SARS PLP yeast: 2.8%; Pf growth 48h: 11.7µM*; HCV inh: -5.3%

How did COc1ccc(/C=N/NC(=O)CCOc2ccccc2C)cc1OC do in these assays?
Pf growth 96h: inconclusive; Sm TGR inh: 0.4%; HCMV inh: -79.0*; SARS PLP yeast: 0.9%; Pf growth 48h: -12.7%; HCV inh: 16.3%

How did OC12CCCCC1C(c1ccc3c(c1)OCO3)N(Cc1ccc(F)cc1)CC2 (centres undefined) do in these assays?
Pf growth 96h: 9.28µM*; Sm TGR inh: -12.5%; HCMV inh: 37.3; SARS PLP yeast: -0.7%; Pf growth 48h: 13.1µM*; HCV inh: -20.3%

Results for O=C(CSc1nc2ccccc2c(=O)[nH]1)c1cccs1 ?
Pf growth 96h: inconclusive; Sm TGR inh: 0.4%; HCMV inh: -22.3; SARS PLP yeast: 4.2%; Pf growth 48h: -2.5%; HCV inh: 4.2%

What do the screens show for `O=C(CSc1ncnc2nc[nH]c12)N1CCN(c2ccc(Cl)cc2)CC1`?
Pf growth 96h: 40.1%; Sm TGR inh: 3.4%; HCMV inh: -69.1*; SARS PLP yeast: -22.2%; Pf growth 48h: inconclusive; HCV inh: inconclusive

What do the screens show for `CCOc1ccccc1OCC(=O)Nc1ccc(OC)c(S(=O)(=O)N2CCCCC2)c1`?
Pf growth 96h: 11.7µM*; Sm TGR inh: -3.7%; HCMV inh: 9.1; SARS PLP yeast: -4.4%; Pf growth 48h: inconclusive; HCV inh: inconclusive

What do the screens show for `Cc1cccc(NC(=O)Cn2c(=O)n(CCc3ccccc3)c(=O)c3sc4ccccc4c32)c1`?
Sm TGR inh: 4.9%; HCMV inh: -0.6

Results for COc1ccc(-n2ccn(Cc3ccccc3C)c(=O)c2=O)cc1 ?
Sm TGR inh: 7.4%; HCMV inh: -21.6

Results for CC(Oc1ccccc1)C(=O)N1CCN(Cc2cc(=O)n3nc(-c4ccccc4Cl)sc3n2)CC1 (centres undefined) ?
Sm TGR inh: 1.1%; HCMV inh: -3.5

Results for COc1ccc(CNC(=O)COC(=O)c2ccc(F)c(S(=O)(=O)N3CCOCC3)c2)cc1 ?
HCMV inh: -0.9; SARS PLP yeast: 3.6%; HCV inh: 20.3%

Results for C#CCOCCOCCOCCNc1nc(N2CCN(C(=O)CCCCCCCCCCNC(=O)Cn3cc(C[C@@H](C)O)nn3)CC2)nc(N2CCN(C(=O)CCCCCCCCCCNC(=O)Cn3cc(C[C@@H](C)O)nn3)CC2)n1 ?
Pf growth 96h: 0.0828µM*; Sm TGR inh: -11.1%; HCMV inh: inconclusive; SARS PLP yeast: -1.0%; Pf growth 48h: 0.131µM*; HCV inh: -3.0%

How did CCn1cc(C(=O)NCc2ccccc2OC)c(=O)c2cc(S(=O)(=O)N(C)C)ccc21 do in these assays?
Pf growth 96h: 10.4µM*; Sm TGR inh: -2.5%; HCMV inh: inconclusive; SARS PLP yeast: 2.4%; Pf growth 48h: inconclusive; HCV inh: 14.1µM*

Results for O=C(Oc1ccccc1N1C(=O)C2CCCCC2C1=O)c1ccc(Cl)cc1 (centres undefined) ?
Pf growth 96h: 12.7%; Sm TGR inh: -5.4%; HCMV inh: -108.1*; SARS PLP yeast: 4.5%; Pf growth 48h: 8.5%; HCV inh: 7.9%

How did COc1ccc(NC(=O)C2CCCN(C(=O)Nc3cccc(OC)c3)C2)cc1 (centres undefined) do in these assays?
Pf growth 96h: inconclusive; Sm TGR inh: -5.4%; HCMV inh: inconclusive; SARS PLP yeast: -1.2%; Pf growth 48h: 15.5%; HCV inh: -3.6%

Results for CCOc1ccc(N(CC(=O)Nc2ccc(OC)cc2OC)S(=O)(=O)c2c(C)[nH]c(=O)[nH]c2=O)cc1 ?
Pf growth 96h: 33.1%; Sm TGR inh: 0.9%; HCMV inh: -25.4; SARS PLP yeast: -2.2%; Pf growth 48h: inconclusive; HCV inh: 4.6%

How did Cc1sc2ccccc2[n+]1CC(=O)O do in these assays?
Pf growth 96h: inconclusive; Sm TGR inh: 6.8%; HCMV inh: 4.7; SARS PLP yeast: 0.5%; Pf growth 48h: inconclusive; HCV inh: -1.4%
